From PubChem BioAssay AID1498 (National Center for Advancing Translational Sciences (NCATS), 2009) come the findings set out here.

Results filed as inconclusive are left out. The source made the active and inactive calls. The call rests on the fitted dose curve.

The experiment is described as follows: Confirmation Concentration-Response Assay for Modulators of Lamin A Splicing. As to conditions: HeLa lamin A splicing GFP/RFP minigene, Acumen, 48 h; RFP activity: RFP channel at top concentration, at 46.1 µM; ratio activity: GFP/RFP ratio at top concentration, at 46.1 µM; series mostly up to 46.1 µM; GFP activity change, negative = decrease: at the top concentration. The text has this:
NCGC Assay Overview: Hutchinson-Gilford Progeria Syndrome (HGPS) is a pediatric premature aging disease caused by a spontaneous mutation in the lamin A/C (LMNA) gene. The mutation activates a cryptic splice site in the LMNA pre-mRNA which results in production of a pre-lamin A protein that cannot be processed properly. The mutant protein accumulates in the nucleus and negatively affects numerous cellular functions. Correction of the splicing defect in HGPS patient cells using a targeted oligonucleotide (exo11) leads to reversal of the cellular disease phenotypes. To identify small molecule modulators of aberrant LMNA splicing, a homogenous assay was constructed in HeLa cells that used a GFP containing minigene to report on correction of aberrant splicing in lamin A and a RFP (DsRed2) to report on cell viability, uniformity and nonspecific effects on the assay signal. This assay was adapted to laser-scanning microplate cytometry (Acumen, TTP Labtech) where miniaturization of the assay to a 1,536-well plate format was possible. Select compounds active in the primary screen (AID 1487) were chosen for confirmation based on potency, efficacy, SAR and activity in other assays in PubChem and at NCGC. References: Bowen, W. P.; Wylie, P. G. Application of Laser-Scanning Fluorescence Microplate Cytometry in High Content Screening. Assay Drug Dev Technol 2006;4:209-221. Scaffidi P, Misteli T. Reversal of the cellular phenotype in the premature aging disease Hutchinson-Gilford progeria syndrome. Nat. Med. 2005;11:440-445.
NCGC Assay Protocol Summary: Reagents/Controls: Stable clones expressing DsRed2 and lamin A-EGFP were generated by Cell and Molecular Technologies in S3 HeLa cells. HeLa cells were prepared for the assay when they were 70-90% confluent. The cells were counted and resuspended in Opti-MEM I (no phenol red; Gibco), 2% FBS, 1% penicillin/ streptomycin (Gibco) at concentration of 120 cells/uL concentration. The suspension was passed through a Falcon basket filter with pore size 40um (Beckton Dickson). Control titrations: column […] 1536-well plate contained a sixteen point titration (1:2 dilutions) in duplicate of ancitabine (Sigma: A8598) beginning at 40 uM final concentration. Column 2 contained a sixteen point titration (1:2 dilutions) of cycloheximide beginning at 1.4 mM final concentration. Column 3 contained ancitabine at 40 uM and column 4 contained was the vehicle control (0.5% DMSO final concentration). Assay Steps: 5 uL of HeLa cells were plated in Aurora LoBase black clear bottom (cyclic-olefin polymer) 1536-well plates at a final density of 600 cells/well. Controls and library compounds were added with a 1536-well pin array using the Kalypsys pin-tool. The plates were then incubated for 48 hrs in a cell-culture incubator (37 °C; 5% CO2, 98% humidity). Following incubation the plates were read on the Acumen Explorer using the 488 nm laser. Data was collected on objects between 10 and 100 um in size. Cell objects were defined by a 15 um width x 10 um depth filter. The ratio of the total object intensity in PMT1 (500-530 nm emission; GFP) over PMT3 (575-640 nm emission; RFP) was calculated for analysis. Keywords: NIH Roadmap, MLSCN, MLI, MLSMR, qHTS, NCGC, lamin A, Progeria, RNA splicing.
Regarding `C/C(=N\NC(=O)C(c1ccncc1)N1CCOCC1)c1ccc(Br)cc1` (configuration not stated), the ratio activity was -18.1%; the RFP activity turned out to be 7.84%; the “GFP activity change, negative = decrease” value is -10.9% (inactive).
Taken in the same sequence, the figures for `COc1ccc(O)c(/C=N/NC(=O)c2ccc(OCc3cccc(Br)c3)cc2)c1` were -5.52%, -32.5% and -21.1% (inactive).
On the same counts, the results for `Cc1noc(C)c1-c1ccc2ncnc(NCc3cccc(-c4ccccc4)c3)c2c1` are -27.8%, 22.9% and 1.82% (inactive).
Taken in the same sequence, the figures for `O=C(COc1ccc(Br)cc1)NNC(=S)NC(=O)c1ccccc1[N+](=O)[O-]` were -24.6%, 11.7% and -24.3% (inactive).
For `CC(=O)Nc1ccc(-c2csc(NC(=O)C3CCN(S(=O)(=O)c4cccs4)CC3)n2)cc1`, the ratio activity was -13.5%; the RFP activity worked out at 16.5%; the “GFP activity change, negative = decrease” value was -2.98% (inactive).
On the same counts, the results for `Cc1cccc(C)c1OC[C@H](C)N` are -11.5%, -24.1% and -32.5% (inactive).
On the same counts, the results for `CC(=O)c1c(C)[nH]c(C(=O)Nc2c(C)n(C)n(-c3ccccc3)c2=O)c1C` are -9.7%, 1.7% and -2.29% (inactive).
Taken in the same sequence, the figures for `CC1=NS(=O)(=O)c2cc(Cl)ccc2N1` were -9.16%, -10.7% and -18.6% (inactive).
Consider `O=C(c1ccc(Cl)c(Cl)c1)N1CCC(=O)N(C(COCc2cccc(C(F)(F)F)c2)Cc2ccccc2)CC1` (configuration not stated), for which the “GFP activity change, negative = decrease” value is -32.8% (inactive); the ratio activity is -24.5%; the RFP activity turned out to be 13.3%.
Taken in the same sequence, the figures for `CC(C)(C)n1nnnc1C(c1ccc2ncccc2c1)N1CCSCC1` (configuration not stated) were -12.4% (inactive), -14.8% and -8.12%.
Take `Cc1ccc(S(=O)(=O)N(CC(=O)Nc2ccccc2C(=O)O)c2cccc(Cl)c2C)cc1`: the “GFP activity change, negative = decrease” value is 7.34% (inactive); the ratio activity was -14.3%; the RFP activity was 26.8%.
Taken in the same sequence, the figures for `Cc1noc(C)c1-c1ccc2ncnc(NCc3ccc(C(C)(C)C)cc3)c2c1` were -6.32% (inactive), -12.9% and -7.69%.
Taken in the same sequence, the figures for `Cn1c(Sc2ccccc2Cl)c(C=O)c2ccccc21` were -13.3% (inactive), 0.328% and -2.07%.
On the same counts, the results for `Cc1cc(Nc2ccccc2)nc2cc(O)ccc12` are -18.1% (inactive), -18.8% and 11.6%.
